Data published in PubChem BioAssay (Tox21).
Results filed as inconclusive are left out. The source made the active and inactive calls. The call rests on the fitted dose curve.

Tests used:
[1] = target: Acetylcholinesterase (Homo sapiens) (UniProt P22303); experiment: Acetylcholinesterase (AChE) small molecule antagonists: colormetric cell-based qHTS assay (AID 1347395); conditions: SH-SY5Y cells AChE activity, colorimetric (Ellman); series mostly up to 115 µM; further: nearly all actives have a fitted effect of over 30% in size
Summary of the method: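 Colorimetric readout: DTNB quantifies thiocholine from acetylthiocholine hydrolysed by endogenous AChE of SH-SY5Y cells (2,000/well, plated overnight). Compound pretreatment 30 min, substrate incubation 90 min, both 37 C.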

[2] = target: Acetylcholinesterase (Homo sapiens) (UniProt P22303); experiment: Acetylcholinesterase (AChE) small molecule antagonists: enzyme-based qHTS assay (AID 1347397); conditions: Potency: AChE enzyme activity inhibition; outcome: AChE enzyme activity inhibition; series mostly up to 115 µM; further: nearly all actives have a fitted effect of over 55% in size
Summary of the method: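 rhAChE 50 mU/mL (dispensed) + cpd or DMSO, 30 min RT; add DTNB/acetylthiocholine cocktail, 10 min RT; colorimetric thiocholine readout. qHTS, 1536-well format.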

[3] = target: Acetylcholinesterase (Homo sapiens) (UniProt P22303); experiment: Acetylcholinesterase (AChE) small molecule antagonists: fluorescence cell-based qHTS assay (AID 1347398); conditions: SH-SY5Y cells; Potency: AChE activity; outcome: AChE activity; series mostly up to 115 µM; further: nearly all actives have a fitted effect of over 50% in size
Summary of the method: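 Read-out is Thiolite Green fluorescence at Ex/Em = 490/520 nm, formed by reaction with thiocholine released when cellular AChE in SH-SY5Y cells hydrolyzes acetylthiocholine. Compounds were preincubated 30 min at 37 C before substrate.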

[4] = target: Acetylcholinesterase (Homo sapiens) (UniProt P22303); experiment: Acetylcholinesterase (AChE) small molecule antagonists: enzyme-based qHTS assay with human liver microsomes (AID 1347399); conditions: Potency: qHTS inhibition; outcome: qHTS inhibition; series mostly up to 115 µM; further: nearly all actives have a fitted effect of over 60% in size
Summary of the method: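 Recombinant human AChE (50 mU/mL in the enzyme mix) and human liver microsomes (0.25 mg/mL final) were preincubated with compound and NADPH (0.25 mg/mL final) for 30 min at 37 C. Acetylthiocholine/DTNB was then added; thiocholine was read colorimetrically after 10 min at room temperature.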
On the % scale 0 is the no-effect control and ±100 the full control effect.

Chain of Acetylcholinesterase (Homo sapiens) (P22303 whole entry, looked up): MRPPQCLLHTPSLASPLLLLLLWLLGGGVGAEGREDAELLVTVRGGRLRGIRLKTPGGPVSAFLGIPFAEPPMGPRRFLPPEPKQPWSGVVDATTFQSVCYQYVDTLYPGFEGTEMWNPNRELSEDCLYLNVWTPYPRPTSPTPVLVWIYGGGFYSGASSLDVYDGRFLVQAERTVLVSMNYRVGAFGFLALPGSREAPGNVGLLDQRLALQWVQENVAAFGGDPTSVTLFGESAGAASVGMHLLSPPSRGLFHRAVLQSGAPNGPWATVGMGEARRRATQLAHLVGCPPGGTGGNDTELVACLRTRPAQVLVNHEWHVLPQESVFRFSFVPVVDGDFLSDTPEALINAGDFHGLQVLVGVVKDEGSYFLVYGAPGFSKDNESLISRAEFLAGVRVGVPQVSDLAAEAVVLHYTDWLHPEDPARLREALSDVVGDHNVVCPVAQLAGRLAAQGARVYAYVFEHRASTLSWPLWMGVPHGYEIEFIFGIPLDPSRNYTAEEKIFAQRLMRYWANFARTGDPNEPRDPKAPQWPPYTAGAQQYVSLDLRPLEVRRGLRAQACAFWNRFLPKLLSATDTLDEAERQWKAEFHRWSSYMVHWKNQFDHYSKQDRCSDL

NC(=O)c1cc[n+](CC2=C(C(=O)[O-])N3C(=O)[C@@H](NC(=O)Cc4cccs4)[C@H]3SC2)cc1
inactive: Potency [1] | Potency [2] | Potency [3] | Potency [4]

C#CC(O)CCCCC (stereo not drawn)
inactive: Potency [1] | Potency [2] | Potency [3] | Potency [4]

CCNC(=O)NCc1cccc(Cl)c1
inactive: Potency [1] | Potency [2] | Potency [3] | Potency [4]

CCC(C)S (stereo not drawn)
inactive: activity, negative = inhibition [1] 1.56% [at 4.07 µM] | activity change, negative = inhibition [2] 0.922% [at 4.07 µM] | activity change, negative = inhibition [3] 4.18% [at 3.98 µM] | activity change, negative = inhibition [4] -0.581% [at 4.07 µM]

C[C@H](N)C(=O)N[C@@H](C)C(=O)NC1[C@H]2CN(c3nc4c(cc3F)c(=O)c(C(=O)O)cn4-c3ccc(F)cc3F)C[C@@H]12 (stereo partly drawn)
inactive: outcome [1] | outcome [2] | outcome [3] | outcome [4]

C=CC(C)(CCC=C(C)C)OC(=O)CC (stereo not drawn)
inactive: Potency [1] | Potency [2] | Potency [3] | Potency [4]

[O]=[Mo](=[O])=[O]
inactive: activity, negative = inhibition [1] 2.74% [at 23.6 µM] | activity change, negative = inhibition [2] 0.153% [at 23.6 µM] | activity change, negative = inhibition [3] 0.826% [at 23.8 µM] | activity change, negative = inhibition [4] 0.081% [at 23.6 µM]

CCN(CC)C(=O)Nc1ccc(OCC(O)CNC(C)(C)C)c(C(C)=O)c1 (stereo not drawn)
inactive: Potency [1] | Potency [2] | Potency [3] | Potency [4]

CCN(CC)CC
inactive: Potency [1] | Potency [2] | Potency [3] | Potency [4]

O=C(O)CNC(=O)CNC(=O)CNC(=O)CSC(=O)c1ccccc1
inactive: Potency [1] | Potency [2] | Potency [3] | Potency [4]

NC(=O)c1ccccc1C(N)=O
inactive: Potency [1] | Potency [2] | Potency [3] | Potency [4]

CC(C)(O)c1ccccc1
inactive: Potency [1] | Potency [2] | Potency [3] | Potency [4]
